# Data taken from the supplement of paper PMC6518042.
# Values without a mark were called inactive.
# Tested on: Pectobacterium parmentieri SCC3193
# Assay: DuctApe activity index (growth/respiration on compound as sole nutrient source, blank-subtracted) (activity index (0-3)); higher = stronger utilization of the compound, active = 3 or more
# Conditions: nutrient role (plate category): carbon
# Description: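 Biolog Phenotype Microarray plates PM1, PM2A (carbon), PM3 (nitrogen) and PM4 (phosphorus/sulfur) inoculated with P. parmentieri SCC3193 in M9-C minimal salts medium with Biolog dye A, and read in the OmniLog for 46 h. Each well was tested in triplicate and the experiment was run twice. DuctApe computed a blank-subtracted activity index (AV, 0-3) from the mean curves; growth is positive at AV >= 3 and negative at AV <= 2.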
row,SMILES,DuctApe activity index
1,O=C(O)CCC(=O)C(=O)O [a-Ketoglutaric acid],0
2,O=C(O)[C@H]1OC(O)[C@H](O)[C@@H](O)[C@H]1O (stereo partly drawn) [D-Galacturonic acid],3 (active)
3,OC[C@@H](O)[C@H](O)[C@H](O)[C@@H](O)CO [Dulcitol],0
4,OC[C@H](O)C(O)[C@@H](O)CO [L-Arabitol],0
5,O=C(O)C(=O)O [Oxalic acid],0
6,OCC(O)CO [Glycerol],3 (active)
7,O=C(O)CC(CC(=O)O)C(=O)O [Tricarballylic acid],0

# Same assay, conditions: nutrient role (plate category): nitrogen
row,SMILES,DuctApe activity index
1,CCC(N)C(=O)O (racemic) [DL-a-Amino-N-Butyric acid],1
2,NCC(=O)N[C@@H](CCC(N)=O)C(=O)O,1
3,Nc1[nH]cnc2ncnc1-2 [Adenine],0
4,Nc1cc[nH]c(=O)n1 [Cytosine],0
5,Nc1nc2c(ncn2[C@@H]2O[C@H](CO)[C@@H](O)[C@H]2O)c(=O)[nH]1 [Guanosine],0
6,N [Ammonia],0

# Same assay, conditions: nutrient role (plate category): phosphate & sulphur
row,SMILES,DuctApe activity index
1,N[C@@H](CS(=O)O)C(=O)O [L-Cysteine Sulfinic acid],0
2,Nc1ccc(S(=O)(=O)O)cc1 [p-Aminobenzene Sulfonic acid],0
3,O=c1ccn(C2OC(COP(=O)(O)O)C(O)C2O)c(=O)[nH]1 (configuration not stated) [Uridine 5`-Monophosphate],2
4,NC(CCSCC(N)C(=O)O)C(=O)O (configuration not stated) [Cystathionine],1
5,Nc1ncnc2c1ncn2[C@@H]1O[C@H](COP(=O)(O)O)[C@@H](O)[C@H]1O [Adenosine 5`-Monophosphate],1
6,C[C@H](CCC(=O)NCCS(=O)(=O)O)[C@H]1CC[C@H]2[C@@H]3[C@H](O)C[C@@H]4C[C@H](O)CC[C@]4(C)[C@H]3C[C@H](O)[C@]12C [Taurocholic acid],2
7,Nc1ccn([C@@H]2O[C@H](COP(=O)(O)O)[C@@H](O)[C@H]2O)c(=O)n1 [Cytidine 5`-Monophosphate],1
8,NC(=O)CCCCC1CCSS1 (racemic) [DL-Lipoamide],1
9,OC[C@H]1O[C@@H](S)[C@H](O)[C@@H](O)[C@@H]1O [1-Thio-b-D-Glucose],0
